Laboratory results as given in PubChem BioAssay (NCI).
Where “and” joins values, the source holds several entries; their conditions need not be identical. Equal entries are not always repeated. The panel holds about 83,000 compounds, 20% with a hit somewhere; the sample as a whole holds those more often.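 A percent growth of 40 corresponds to 60% growth inhibition; 0 means no net growth; -100 means all cells died. Active threshold: below 10.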 Calls of active or inactive are those of the source.

System: IGROV1 ovarian
Assay: NCI-60 one-dose screen, 48 h (100 = growth as untreated, 0 = no growth, -100 = all killed)
Settings: 10 µM unless noted
Method: Growth inhibition of the IGROV1 human tumor cell line is measured as a screen for anti-cancer activity. Cells are grown in 96 well plates and exposed to the test compound for 48 hours. Compounds are tested at a single concentration, which is 10^-5 M for most compounds. The reported endpoint is percent growth (GI% or GIPRCNT), where numbers from 0 - 100% represent growth inhibition, and numbers from -100% - 0 represent cell death. For example, a value of 40 represents 60% growth inhibition. A value of 0 means no net growth occurred over the course of the experiment. A value of -40 indicates 40% of cells at the beginning of the experiment died by the end of the experiment. A value of -100 means all cells are dead at the end of the experiment.
NCI-60 Human Tumor Cell Lines Screen was performed using the standard one-dose NCI protocol, which is described in more detail at https://dtp.cancer.gov/discovery_development/nci-60/default.htm.
Compounds with GIPRCNT values below 10 were considered active. Activity score was based on GIPRCNT using the following formula: […]
Score is 0 for GIPRCNT values of 100 or above, 50 for GIPRCNT values of 0, and 100 for GIPRCNT values of -100.

Compound | growth
CN(C)[C@@H]1C(=O)C(C(N)=O)=C(O)[C@@]2(O)C(=O)C3=C(O)c4c(O)ccc(Cl)c4[C@@](C)(O)[C@H]3C[C@@H]12 | 78.7% (inactive) and 87.2% (inactive)
CNC(=O)CCl | 107% (inactive)
CC[CH2][Sn]([Cl])([Cl])[CH2]CC.Oc1ccccc1C=NCCN=Cc1ccccc1O | 74.1% (inactive) and 61.9% (inactive)
CCN1C(=O)CC(=O)N(CC)C1=S | 98.5% (inactive)
O=[N+]([O-])c1cc(Br)c(O)c(Br)c1 | 111% (inactive)
O=C(Cc1ccccc1)NC(O)C(Cl)(Cl)Cl (stereo not given) | 115% (inactive)
O=[N+]([O-])c1ccc(OCc2ccc(S(=O)(=O)F)c(Cl)c2)c(Cl)c1 | 100% (inactive)
O=P(O)(Nc1ccccc1)Nc1ccccc1 | 90.6% (inactive)
Cn1cc(-c2csc(-c3cn(CCCCN4CCOCC4)c4ccc(F)cc34)n2)c2cccnc21 | 65.4% (inactive)
O=C1CCCCC1CN1CCCCC1 (stereo not given) | 93.9% (inactive)
CC[C@H](C)[C@H](NC(=O)CN(C)C)C(=O)N(C)[C@H](C[C@@H](OC(C)=O)c1nc(C(=O)NC23C4C5C2C2C3C4C52C(=O)OC)cs1)C(C)C (stereo not given in full) | 36.3% (inactive)
CC[C@H](C)[C@H](NC(=O)CN(C)C)C(=O)N(C)[C@H](C[C@@H](OC(C)=O)c1nc(C(=O)NC23CC(C(=O)OC)(C2)C3)cs1)C(C)C | 33% (inactive)
CC1=CC(=Nc2ccc(N(CCCl)CCCl)cc2)C=C(C)C1=O | 21% (inactive)
COc1cc2c(cc1OC)[C@@H]1C(=O)c3ccc4c(c3O[C@@H]1CO2)C[C@H](C(C)C)O4 | 81.6% (inactive)
C[C@]12CCc3sc(Nc4ccc(OC(F)(F)F)cc4)nc3C1=CC[C@@H]1[C@@H]2CC[C@]2(C)C(=O)CC[C@@H]12 | 93.6% (inactive)
C=CC[PH+](c1ccccc1)c1ccccc1.C=CC[PH+](c1ccccc1)c1ccccc1.[Pt+2].[S-]c1nc2ccccc2[nH]1.[S-]c1nc2ccccc2[nH]1 | -23.4% (active)
C[C@]12CC[C@H]3[C@@H](C[C@@H]4SC(Nc5cccc(F)c5)=N[C@@]45CC(=O)CC[C@]35C)[C@@H]1CCC2=O | 60% (inactive)
CC[C@H](C)[C@H](NC(=O)[C@H]1CCCCN1C)C(=O)N(C)[C@H](C[C@@H](OC(C)=O)c1nc(C(=O)NC23C4C5C2C2C3C4C52C(=O)OC)cs1)C(C)C (stereo not given in full) | 21.9% (inactive)
O=Cc1cn(Cc2ccccc2)c2ccccc12 | -21.4% (active)
ClC1OC(Cl)(Cl)C(Cl)(Cl)OC1(Cl)Cl (stereo not given) | 104% (inactive)

Compound | growth
CNC(=O)Oc1ccc(Cl)cc1SSc1cc(Cl)ccc1OC(=O)NC | 77.4% (inactive)
C[C@]12CCc3sc(Nc4ccc(F)cc4)nc3C1=CC[C@@H]1[C@@H]2CC[C@]2(C)C(=O)CC[C@@H]12 | 75.2% (inactive)
O=[N+]([O-])c1cc(Cl)c(Cl)cc1Cl | 111% (inactive) and 109% (inactive)
CC[C@H](C)[C@H](NC(=O)[C@H]1CCCCN1C)C(=O)N(C)[C@H](C[C@@H](OC(C)=O)c1nc(C(=O)N[C@@H](Cc2ccccc2)C[C@H](C)C(=O)O)cs1)C(C)C | 30.2% (inactive)
ClCc1ccc(Cl)c(Cl)c1 | 94.7% (inactive)
O=C1CN2CCC1CC2 | 108% (inactive)
Cc1cc(N(CCCl)CCCl)ccc1C=Nc1ccc(-c2csc(-c3ccccc3)n2)cc1 | 93.2% (inactive)
CC1(C)C2CCC1(CS(=O)(=O)O)C(=O)C2 (stereo not given) | 86.8% (inactive) and 115% (inactive)
Nc1nc(=S)nc(N)[nH]1 | 87.6% (inactive)
C=C[Se]CC(=O)/C=C/c1ccccc1 | 104% (inactive)
N#CC(N)c1ccccc1 (stereo not given) | 115% (inactive)
CCC1(CCSC#N)C(=O)NC(=O)NC1=O | 104% (inactive)
COc1ccc(O)c2c(=O)c3c(OC)cc4c(c3oc12)[C@@H]1C=CO[C@@H]1O4 | 16.3% (inactive)
Cc1cc[c-]cc1.Fc1c[c-]c(-c2ccccn2)c(F)c1.[Pt+2].c1ccc([PH+](c2ccccc2)c2ccccn2)cc1 | 53.2% (inactive)
CCCCS(=O)(=O)Cl | 116% (inactive)
O=C(Cc1ccccc1)c1ccccc1 | 110% (inactive)
Cc1nnc([S-])o1.[Au+].c1ccc([PH+](c2ccccc2)c2ccccc2)cc1 | 20.9% (inactive)
O=C1NC(=O)C(=Cc2ccccc2)C(=O)N1 | 92.5% (inactive) and 104% (inactive)
Oc1cc(Cl)ccc1Oc1ccc(Cl)cc1Cl | 52.4% (inactive)
CC(=O)C(N)Cc1ccccc1 (stereo not given) | 107% (inactive)
